PubChem BioAssay (NCATS)
Several values for one entry are separate records, joined by “and”; a condition that tells them apart may be missing. Equal values may be shown once. A number with no mark means an inactive call. Inconclusive results are not listed. Where a call stands in place of a potency, no number is given. Activity calls are given as the source filed them. Unless noted, the call rests on the fitted dose curve; in most records, active means well fitted curve in the direction sought with a large enough effect; inconclusive means small, poorly fitted or top-dose-only effect, or another doubt; inactive means no such curve, though single readings can be large; an effect the other way counts as inactive or inconclusive.

Legend:
[1] = tested on: C33A; test: Primary qHTS to identify gynecologic anti-cancer compounds using libraries of approved drugs and bioactive compounds (AID 1345084); details: Gynecologic cancer cell panel viability, ATPlite luminescence, 48 h; series mostly up to 57.5 µM; further: nearly all actives have a fitted effect of over 55% in size; further: potency means the concentration at half of the fitted maximal effect
In short: (§1)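 In this quantitative HTS, cell killing is estimated from loss of ATP-dependent luciferase light. Cells see five compound concentrations over a 48 h exposure.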

[2] = tested on: CASKI; test: as above; details: Gynecologic cancer cell panel viability, ATPlite luminescence, 48 h; series mostly up to 57.5 µM
In short: as §1

[3] = tested on: Es-2; test: as above; details: Gynecologic cancer cell panel viability, ATPlite luminescence, 48 h; series mostly up to 57.5 µM
In short: as §1

[4] = tested on: HeLa; test: as above; details: Gynecologic cancer cell panel viability, ATPlite luminescence, 48 h; series mostly up to 57.5 µM
In short: as §1

[5] = tested on: Hek293T; test: as above; details: Gynecologic cancer cell panel viability, ATPlite luminescence, 48 h, control line for the selectivity index; series mostly up to 57.5 µM
In short: as §1

[6] = tested on: JEG-3; test: as above; details: Gynecologic cancer cell panel viability, ATPlite luminescence, 48 h; series mostly up to 57.5 µM
In short: as §1

[7] = tested on: OV90; test: as above; details: Gynecologic cancer cell panel viability, ATPlite luminescence, 48 h; series mostly up to 57.5 µM
In short: as §1

[8] = tested on: PA-1; test: as above; details: Gynecologic cancer cell panel viability, ATPlite luminescence, 48 h; series mostly up to 57.5 µM
In short: as §1

[9] = tested on: SKOV3; test: as above; details: Gynecologic cancer cell panel viability, ATPlite luminescence, 48 h; series mostly up to 57.5 µM
In short: as §1

[10] = tested on: Tov-21-G; test: as above; details: Gynecologic cancer cell panel viability, ATPlite luminescence, 48 h; series mostly up to 57.5 µM
In short: as §1

[11] = tested on: Tov112D; test: as above; details: Gynecologic cancer cell panel viability, ATPlite luminescence, 48 h; series mostly up to 57.5 µM
In short: as §1

[12] = Drug repurposing screens with cells derived from glioblastoma tumor samples (AID 1345199); details: GBM patient neurospheres viability, ATP luminescence, 48 h; further: nearly all actives have a fitted effect of over 40% in size
In short: (§2)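 Four patient lines of CD133+ GBM neurospheres were screened at several concentrations; hits were retested in those lines plus three slower-growing GBM lines, using 48-hour treatment and ATP-based viability.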

[13] = tested on: astro; test: as above; details: viability, ATP luminescence, 48 h; series mostly up to 45.9 µM
In short: as §2

[14] = molecular target: Nuclear receptor subfamily 1 group I member 2 (Rattus norvegicus) (UniProt Q9R1A7); test: qHTS assay for small molecule activators of the rat pregnane X receptor (rPXR) signaling pathway (AID 651751; call rule not given here); details: rPXR reporter cells, luciferase (One-Glo), 24 h
[15] = qHTS assay for small molecule activators of the human pregnane X receptor (PXR) signaling pathway (AID 720659; call rule not given here)
[16] = tested on: CAOV3; test: Primary qHTS to identify gynecologic anti-cancer compounds using libraries of approved drugs and bioactive compounds (AID 1345084); details: Gynecologic cancer cell panel viability, ATPlite luminescence, 48 h; series mostly up to 57.5 µM; further: nearly all actives have a fitted effect of over 55% in size; further: potency means the concentration at half of the fitted maximal effect
In short: as §1

[17] = at 45.9 µM (top of the series), tumour line B
[18] = at 45.9 µM (top of the series), tumour line D
[19] = at 46 µM (top of the series), tumour line A

Nuclear receptor subfamily 1 group I member 2 (Rattus norvegicus), sequence (Q9R1A7 whole entry, looked up): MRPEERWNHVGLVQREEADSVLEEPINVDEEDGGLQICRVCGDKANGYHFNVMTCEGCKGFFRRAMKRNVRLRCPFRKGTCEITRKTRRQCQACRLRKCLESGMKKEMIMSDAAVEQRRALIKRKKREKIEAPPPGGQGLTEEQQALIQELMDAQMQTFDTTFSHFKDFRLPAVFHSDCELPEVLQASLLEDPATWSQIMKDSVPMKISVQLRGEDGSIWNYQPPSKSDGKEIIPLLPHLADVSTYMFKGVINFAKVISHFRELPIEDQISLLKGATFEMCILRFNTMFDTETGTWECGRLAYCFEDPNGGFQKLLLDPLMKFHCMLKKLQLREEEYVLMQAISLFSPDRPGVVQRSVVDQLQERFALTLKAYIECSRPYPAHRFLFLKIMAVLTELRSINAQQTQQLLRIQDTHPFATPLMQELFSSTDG

With `CCC1(CC)C(=O)C=CNC1=O` as the molecule, how does the Potency [1] read?
Its Potency is “inactive”.

And the outcome [2]?
Its outcome is “inactive”.

And the Potency [3]?
The Potency was “inactive”.

And the Potency [4]?
Its Potency is “inactive”.

What about the outcome [5] of the same molecule?
The outcome was “inactive”.

What about the outcome [6] of the same molecule?
The outcome was “inactive”.

What about the Potency [7] of the same molecule?
Its Potency is “inactive”.

What about the Potency [8] of the same molecule?
The Potency was “inactive”.

And the outcome [9]?
The outcome was “inactive”.

And the Potency [10]?
The Potency was “inactive”.

What about the Potency [11] of the same molecule?
The Potency was “inactive”.

And the activity, negative = cell killing [12, 17]?
Its activity, negative = cell killing is -5.96%.

And the activity, negative = cell killing [12, 18]?
The activity, negative = cell killing was -8.64%.

What about the activity, negative = cell killing [12, 19] of the same molecule?
The activity, negative = cell killing was -23.7%.

What about the Potency [13] of the same molecule?
Its Potency is “inactive”.

With `Clc1ccccc1N1CCNCC1` as the molecule, how does the Potency [1] read?
The Potency was “inactive”.

And the outcome [2]?
The outcome was “inactive”.

What about the Potency [3] of the same molecule?
The Potency was “inactive”.

And the Potency [4]?
Its Potency is “inactive”.

And the outcome [5]?
Its outcome is “inactive”.

And the outcome [6]?
Its outcome is “inactive”.

What about the Potency [7] of the same molecule?
Its Potency is “inactive”.

What about the Potency [8] of the same molecule?
Its Potency is “inactive”.

And the outcome [9]?
Its outcome is “inactive”.

What about the Potency [10] of the same molecule?
Its Potency is “inactive”.

What about the Potency [11] of the same molecule?
Its Potency is “inactive”.

With `CCOC(=O)CC(SP(=S)(OC)OC)C(=O)OCC` (stereo not given) as the molecule, how does the Potency [1] read?
The Potency was “inactive”.

And the outcome [2]?
Its outcome is “inactive”.

What about the Potency [3] of the same molecule?
Its Potency is “inactive”.

What about the Potency [4] of the same molecule?
Its Potency is “inactive”.

What about the outcome [5] of the same molecule?
Its outcome is “inactive”.

And the outcome [6]?
The outcome was “inactive”.

What about the Potency [7] of the same molecule?
The Potency was “inactive”.

What about the Potency [8] of the same molecule?
Its Potency is “inactive”.

What about the outcome [9] of the same molecule?
Its outcome is “inactive”.

And the Potency [10]?
The Potency was “inactive”.

What about the Potency [11] of the same molecule?
Its Potency is “inactive”.

And the activity, negative = cell killing [12, 17]?
Its activity, negative = cell killing is -14.8%.

And the activity, negative = cell killing [12, 19]?
Its activity, negative = cell killing is -27.3%.

And the activity, negative = cell killing ([12]; at 91.6 µM (top of the series), tumour line B)?
The activity, negative = cell killing was -2.57%.

And the activity, negative = cell killing ([12]; at 91.6 µM (top of the series), tumour line D)?
The activity, negative = cell killing was -14%.

And the max response [14]?
The max response was -0.753% and 0.726% and 3.47%.

What about the outcome [15] of the same molecule?
The outcome was “inactive”.

With `O=c1oc2ccccc2c(O)c1Cc1c(O)c2ccccc2oc1=O` as the molecule, how does the Potency [1] read?
Its Potency is “inactive”.

What about the outcome [2] of the same molecule?
Its outcome is “inactive”.

And the Potency [3]?
The Potency was “inactive”.

And the Potency [4]?
Its Potency is “inactive”.

What about the outcome [5] of the same molecule?
Its outcome is “inactive”.

And the outcome [6]?
The outcome was “inactive”.

And the Potency [7]?
The Potency was “inactive”.

And the Potency [8]?
The Potency was “inactive”.

And the outcome [9]?
Its outcome is “inactive”.

And the Potency [10]?
Its Potency is “inactive”.

And the Potency [11]?
The Potency was “inactive”.

What about the activity, negative = cell killing ([12]; at 21.2 µM (top of the series), tumour line B) of the same molecule?
Its activity, negative = cell killing is -21.7%.

And the activity, negative = cell killing ([12]; at 21.2 µM (top of the series), tumour line D)?
Its activity, negative = cell killing is -20.9%.

And the activity, negative = cell killing ([12]; at 21.3 µM (top of the series), tumour line A)?
Its activity, negative = cell killing is -20.4%.

For `CN1C(=O)NC(=O)C(C)(C2=CCCCC2)C1=O` (stereo not given), which Potency [1] is on record?
The Potency was “inactive”.

What about the outcome [2] of the same molecule?
The outcome was “inactive”.

And the Potency [3]?
Its Potency is “inactive”.

What about the Potency [4] of the same molecule?
Its Potency is “inactive”.

What about the outcome [5] of the same molecule?
Its outcome is “inactive”.

What about the outcome [6] of the same molecule?
The outcome was “inactive”.

What about the Potency [7] of the same molecule?
The Potency was “inactive”.

And the Potency [8]?
The Potency was “inactive”.

What about the outcome [9] of the same molecule?
The outcome was “inactive”.

And the Potency [10]?
The Potency was “inactive”.

What about the Potency [11] of the same molecule?
The Potency was “inactive”.

And the activity, negative = cell killing [12, 17]?
Its activity, negative = cell killing is 16.4% and -21.6%.

What about the activity, negative = cell killing [12, 18] of the same molecule?
Its activity, negative = cell killing is 3.59% and 4.39%.

What about the activity, negative = cell killing [12, 19] of the same molecule?
Its activity, negative = cell killing is 3.99%.

For `C[C@]12CC[C@H]3[C@@H](CCC4=CC(=O)CC[C@@H]43)[C@@H]1CC[C@@H]2OC(=O)CCc1ccco1`, which Potency [1] is on record?
Its Potency is “inactive”.

What about the outcome [2] of the same molecule?
Its outcome is “inactive”.

And the Potency [3]?
Its Potency is “inactive”.

What about the Potency [4] of the same molecule?
Its Potency is 3.16 µM (active).

What about the outcome [5] of the same molecule?
The outcome was “inactive”.

And the outcome [6]?
Its outcome is “inactive”.

And the Potency [7]?
Its Potency is “inactive”.

And the Potency [8]?
The Potency was 25.1 µM (active).

What about the outcome [9] of the same molecule?
Its outcome is “inactive”.

And the Potency [10]?
The Potency was “inactive”.

And the Potency [11]?
The Potency was “inactive”.

What does the source list for `CC(C)N(CCC(C(N)=O)(c1ccccc1)c1ccccn1)C(C)C` (stereo not given)?
Potency [1]: inactive; outcome [2]: inactive; Potency [3]: inactive; Potency [4]: inactive; outcome [5]: inactive; outcome [6]: inactive; Potency [7]: inactive; Potency [8]: inactive; outcome [9]: inactive; Potency [10]: inactive; Potency [11]: inactive; activity, negative = cell killing [12, 17]: -20.9%; activity, negative = cell killing [12, 18]: 4.58%

Which results are given for `CNCC(=O)c1ccc(O)c(O)c1`?
Potency [1]: inactive; outcome [2]: inactive; Potency [3]: inactive; Potency [4]: inactive; outcome [5]: inactive; outcome [6]: inactive; Potency [7]: inactive; Potency [8]: inactive; outcome [9]: inactive; Potency [10]: inactive; Potency [11]: inactive; activity, negative = cell killing [12, 17]: -11.2%; activity, negative = cell killing [12, 18]: -3.6%; Potency [13]: inactive

Which results are given for `CC(NC(C)(C)C)C(=O)c1cccc(Cl)c1` (stereo not given)?
Potency [1]: inactive; outcome [2]: inactive; Potency [3]: inactive; Potency [4]: inactive; outcome [5]: inactive; outcome [6]: inactive; Potency [7]: inactive; Potency [8]: inactive; outcome [9]: inactive; Potency [10]: inactive; Potency [11]: inactive; activity, negative = cell killing [12, 17]: -9.74%; activity, negative = cell killing [12, 18]: 3.9%; Potency [13]: inactive

With `CN1C(=O)CCS(=O)(=O)C1c1ccc(Cl)cc1` (stereo not given) as the molecule, how does the Potency [1] read?
The Potency was “inactive”.

What about the outcome [2] of the same molecule?
Its outcome is “inactive”.

What about the Potency [3] of the same molecule?
Its Potency is “inactive”.

What about the Potency [4] of the same molecule?
Its Potency is “inactive”.

What about the outcome [5] of the same molecule?
The outcome was “inactive”.

And the outcome [6]?
The outcome was “inactive”.

And the Potency [7]?
The Potency was “inactive”.

What about the Potency [8] of the same molecule?
Its Potency is “inactive”.

And the Potency [10]?
The Potency was “inactive”.

What about the Potency [11] of the same molecule?
Its Potency is “inactive”.

And the activity, negative = cell killing [12, 17]?
The activity, negative = cell killing was -12.1% and -22.6%.

What about the activity, negative = cell killing [12, 18] of the same molecule?
The activity, negative = cell killing was -13.6% and -16.2%.

And the activity, negative = cell killing [12, 19]?
Its activity, negative = cell killing is -23.1% and -4.54%.

Which results are given for `COC1CC(=C(c2cccs2)c2cccs2)C[N+](C)(C)C1` (stereo not given)?
Potency [1]: inactive; outcome [16]: inactive; Potency [3]: inactive; outcome [5]: inactive; outcome [6]: inactive; Potency [7]: inactive; outcome [9]: inactive; Potency [10]: inactive; Potency [11]: inactive; Potency [13]: inactive

For `CC(C)(C)c1ccc(O)cc1`, which Potency [1] is on record?
Its Potency is “inactive”.

And the outcome [2]?
The outcome was “inactive”.

And the Potency [3]?
Its Potency is “inactive”.

What about the Potency [4] of the same molecule?
Its Potency is “inactive”.

And the outcome [5]?
The outcome was “inactive”.

And the outcome [6]?
Its outcome is “inactive”.

And the Potency [7]?
The Potency was “inactive”.

What about the Potency [8] of the same molecule?
The Potency was “inactive”.

What about the Potency [10] of the same molecule?
Its Potency is “inactive”.

And the Potency [11]?
The Potency was “inactive”.

What about the activity, negative = cell killing [12, 17] of the same molecule?
Its activity, negative = cell killing is -7.29%.

And the activity, negative = cell killing [12, 18]?
The activity, negative = cell killing was 7.61%.

And the activity, negative = cell killing [12, 19]?
Its activity, negative = cell killing is -21%.

And the Potency [13]?
Its Potency is “inactive”.
